Data on 33 targets can be found in the supplement of paper PMC10849652.

Of roughly 8,800 targets only a part is listed; those with a hit were picked by preference. About 0.5% of all pairs of compound and target were hits.

Chain of UniProt P58004 (P58004 whole entry, looked up): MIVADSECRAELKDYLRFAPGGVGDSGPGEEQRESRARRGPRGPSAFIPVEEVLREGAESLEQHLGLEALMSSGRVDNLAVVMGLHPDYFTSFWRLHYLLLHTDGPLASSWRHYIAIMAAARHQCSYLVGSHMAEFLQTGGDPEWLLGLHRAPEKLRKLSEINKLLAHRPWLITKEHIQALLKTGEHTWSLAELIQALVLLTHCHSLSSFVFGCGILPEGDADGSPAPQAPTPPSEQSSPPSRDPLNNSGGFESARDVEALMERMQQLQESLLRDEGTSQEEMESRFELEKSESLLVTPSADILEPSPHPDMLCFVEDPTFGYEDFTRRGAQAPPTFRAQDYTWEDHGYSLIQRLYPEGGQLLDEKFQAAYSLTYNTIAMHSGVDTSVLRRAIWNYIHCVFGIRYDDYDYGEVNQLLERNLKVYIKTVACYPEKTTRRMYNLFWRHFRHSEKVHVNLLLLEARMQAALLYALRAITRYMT
Chain of UniProt Q9BTD8 (Q9BTD8 whole entry, looked up): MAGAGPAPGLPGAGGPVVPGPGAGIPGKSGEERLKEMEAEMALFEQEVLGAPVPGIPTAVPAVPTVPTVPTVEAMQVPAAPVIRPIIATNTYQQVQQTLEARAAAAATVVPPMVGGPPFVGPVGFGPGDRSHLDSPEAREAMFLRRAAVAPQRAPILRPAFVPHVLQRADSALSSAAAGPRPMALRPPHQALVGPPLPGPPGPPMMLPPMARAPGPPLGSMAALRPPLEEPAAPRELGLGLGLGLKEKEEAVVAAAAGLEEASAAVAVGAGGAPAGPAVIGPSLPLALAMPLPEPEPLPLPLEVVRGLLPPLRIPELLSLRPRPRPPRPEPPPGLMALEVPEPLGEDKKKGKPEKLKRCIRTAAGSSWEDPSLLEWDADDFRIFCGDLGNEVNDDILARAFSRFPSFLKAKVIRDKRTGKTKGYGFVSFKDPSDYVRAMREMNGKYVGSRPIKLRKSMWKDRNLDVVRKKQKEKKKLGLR
Chain of UniProt P40938 (P40938 whole entry, looked up): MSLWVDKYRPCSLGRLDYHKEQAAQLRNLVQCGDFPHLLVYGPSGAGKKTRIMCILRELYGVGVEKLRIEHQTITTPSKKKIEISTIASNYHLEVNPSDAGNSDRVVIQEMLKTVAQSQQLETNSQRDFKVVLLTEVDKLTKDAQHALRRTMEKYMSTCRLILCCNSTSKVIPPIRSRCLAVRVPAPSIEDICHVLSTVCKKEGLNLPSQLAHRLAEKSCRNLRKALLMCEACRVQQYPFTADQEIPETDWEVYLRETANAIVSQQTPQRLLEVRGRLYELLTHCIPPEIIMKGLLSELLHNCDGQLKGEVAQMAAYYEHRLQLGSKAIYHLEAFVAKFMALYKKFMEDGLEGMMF
Chain of UniProt Q9UQR0 (Q9UQR0 whole entry, looked up): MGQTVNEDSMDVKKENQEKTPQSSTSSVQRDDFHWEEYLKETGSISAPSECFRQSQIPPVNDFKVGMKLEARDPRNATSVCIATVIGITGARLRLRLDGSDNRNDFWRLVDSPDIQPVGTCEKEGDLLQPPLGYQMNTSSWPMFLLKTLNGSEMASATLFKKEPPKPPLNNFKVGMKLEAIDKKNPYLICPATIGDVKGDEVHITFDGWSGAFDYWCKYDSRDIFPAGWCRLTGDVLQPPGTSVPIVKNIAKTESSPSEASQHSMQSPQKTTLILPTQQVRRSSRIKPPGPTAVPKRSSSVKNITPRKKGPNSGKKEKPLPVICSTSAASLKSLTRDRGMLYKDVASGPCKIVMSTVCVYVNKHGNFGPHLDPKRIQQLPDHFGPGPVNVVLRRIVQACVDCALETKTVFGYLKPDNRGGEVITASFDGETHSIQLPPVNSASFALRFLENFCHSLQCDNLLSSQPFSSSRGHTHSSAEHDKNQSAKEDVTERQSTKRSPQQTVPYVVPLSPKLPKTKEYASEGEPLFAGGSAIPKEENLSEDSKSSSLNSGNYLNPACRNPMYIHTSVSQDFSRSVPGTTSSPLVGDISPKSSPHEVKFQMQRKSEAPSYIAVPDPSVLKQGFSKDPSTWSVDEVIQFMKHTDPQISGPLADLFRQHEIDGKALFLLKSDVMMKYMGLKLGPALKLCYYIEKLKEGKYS
Chain of UniProt Q7L523 (Q7L523 whole entry, looked up): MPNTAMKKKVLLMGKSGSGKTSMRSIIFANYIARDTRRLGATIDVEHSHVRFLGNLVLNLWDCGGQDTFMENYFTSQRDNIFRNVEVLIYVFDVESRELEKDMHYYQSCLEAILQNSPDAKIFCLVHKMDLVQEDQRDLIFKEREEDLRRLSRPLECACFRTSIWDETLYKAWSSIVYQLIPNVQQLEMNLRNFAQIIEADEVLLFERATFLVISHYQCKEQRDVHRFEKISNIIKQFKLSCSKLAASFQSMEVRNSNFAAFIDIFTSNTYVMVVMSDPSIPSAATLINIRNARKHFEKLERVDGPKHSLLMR
Chain of UniProt O95248 (O95248 whole entry, looked up): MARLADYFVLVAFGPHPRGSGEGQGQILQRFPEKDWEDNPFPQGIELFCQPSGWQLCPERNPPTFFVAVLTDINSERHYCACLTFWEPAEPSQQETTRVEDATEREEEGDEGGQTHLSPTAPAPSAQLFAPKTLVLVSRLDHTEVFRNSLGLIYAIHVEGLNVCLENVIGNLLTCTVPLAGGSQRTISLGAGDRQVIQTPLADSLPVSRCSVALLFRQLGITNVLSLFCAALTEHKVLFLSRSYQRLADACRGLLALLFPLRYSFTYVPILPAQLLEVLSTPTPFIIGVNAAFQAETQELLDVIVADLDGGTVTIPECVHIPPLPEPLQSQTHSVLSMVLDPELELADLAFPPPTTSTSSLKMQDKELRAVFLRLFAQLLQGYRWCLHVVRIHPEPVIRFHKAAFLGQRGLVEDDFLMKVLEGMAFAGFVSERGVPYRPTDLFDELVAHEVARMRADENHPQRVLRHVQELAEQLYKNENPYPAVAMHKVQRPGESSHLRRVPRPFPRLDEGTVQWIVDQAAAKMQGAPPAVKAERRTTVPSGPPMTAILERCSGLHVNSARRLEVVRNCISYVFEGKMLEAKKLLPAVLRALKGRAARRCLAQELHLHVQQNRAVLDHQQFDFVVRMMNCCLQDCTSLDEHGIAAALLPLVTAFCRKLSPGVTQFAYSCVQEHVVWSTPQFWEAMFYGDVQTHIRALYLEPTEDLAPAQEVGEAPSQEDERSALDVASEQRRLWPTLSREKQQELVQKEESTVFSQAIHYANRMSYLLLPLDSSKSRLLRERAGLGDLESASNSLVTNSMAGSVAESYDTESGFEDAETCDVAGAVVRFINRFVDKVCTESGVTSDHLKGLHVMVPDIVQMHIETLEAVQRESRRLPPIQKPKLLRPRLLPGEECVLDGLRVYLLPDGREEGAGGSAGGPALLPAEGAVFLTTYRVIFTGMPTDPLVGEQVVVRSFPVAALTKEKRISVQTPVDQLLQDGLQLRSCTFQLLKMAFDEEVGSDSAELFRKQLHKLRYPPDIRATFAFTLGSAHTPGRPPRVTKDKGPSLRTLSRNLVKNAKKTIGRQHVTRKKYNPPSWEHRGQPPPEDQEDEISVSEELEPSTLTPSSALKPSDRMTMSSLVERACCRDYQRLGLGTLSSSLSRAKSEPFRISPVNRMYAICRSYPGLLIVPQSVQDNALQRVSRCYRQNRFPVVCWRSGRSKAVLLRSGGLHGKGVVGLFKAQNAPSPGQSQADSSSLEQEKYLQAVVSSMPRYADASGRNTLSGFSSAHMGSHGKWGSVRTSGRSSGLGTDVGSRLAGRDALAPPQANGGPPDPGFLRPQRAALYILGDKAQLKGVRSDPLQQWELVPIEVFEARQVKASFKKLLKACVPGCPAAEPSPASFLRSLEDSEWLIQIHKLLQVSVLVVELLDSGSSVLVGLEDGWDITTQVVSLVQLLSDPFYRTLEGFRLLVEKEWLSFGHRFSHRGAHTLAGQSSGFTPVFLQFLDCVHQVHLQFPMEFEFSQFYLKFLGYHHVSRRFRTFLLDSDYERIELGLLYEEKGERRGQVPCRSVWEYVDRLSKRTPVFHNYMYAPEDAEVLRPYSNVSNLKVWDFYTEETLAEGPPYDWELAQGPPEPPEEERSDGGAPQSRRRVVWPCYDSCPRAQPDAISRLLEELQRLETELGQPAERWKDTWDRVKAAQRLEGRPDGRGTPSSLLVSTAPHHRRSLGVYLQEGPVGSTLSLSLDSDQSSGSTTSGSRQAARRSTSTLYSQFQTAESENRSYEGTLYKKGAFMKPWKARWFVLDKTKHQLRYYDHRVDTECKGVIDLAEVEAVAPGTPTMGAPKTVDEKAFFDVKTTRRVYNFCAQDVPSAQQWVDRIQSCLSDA
Chain of UniProt Q16576 (Q16576 whole entry, looked up): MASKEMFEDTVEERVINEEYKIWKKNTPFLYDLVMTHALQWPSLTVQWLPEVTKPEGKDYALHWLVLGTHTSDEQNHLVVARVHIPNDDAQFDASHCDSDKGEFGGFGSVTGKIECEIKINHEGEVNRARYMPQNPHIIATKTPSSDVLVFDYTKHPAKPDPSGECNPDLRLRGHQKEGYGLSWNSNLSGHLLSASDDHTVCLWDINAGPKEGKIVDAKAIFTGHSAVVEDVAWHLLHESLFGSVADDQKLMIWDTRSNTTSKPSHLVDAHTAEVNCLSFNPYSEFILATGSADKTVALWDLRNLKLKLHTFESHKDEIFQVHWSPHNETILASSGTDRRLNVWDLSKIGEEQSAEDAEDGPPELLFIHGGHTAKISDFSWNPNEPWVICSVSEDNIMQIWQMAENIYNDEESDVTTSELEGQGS
Chain of UniProt O00767 (O00767 whole entry, looked up): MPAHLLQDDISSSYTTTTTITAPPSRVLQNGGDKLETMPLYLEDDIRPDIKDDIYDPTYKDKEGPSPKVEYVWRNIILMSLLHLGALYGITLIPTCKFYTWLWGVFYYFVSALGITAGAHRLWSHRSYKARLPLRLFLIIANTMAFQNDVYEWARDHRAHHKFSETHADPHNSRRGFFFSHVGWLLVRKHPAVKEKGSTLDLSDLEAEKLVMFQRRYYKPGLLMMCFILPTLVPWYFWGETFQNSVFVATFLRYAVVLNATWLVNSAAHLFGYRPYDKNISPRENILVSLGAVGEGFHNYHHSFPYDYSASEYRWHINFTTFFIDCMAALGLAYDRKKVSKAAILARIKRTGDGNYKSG

Compound in the test: C1=CC2=C(C=CC(=C2)/C=C\3/C(=O)NC(=NCC4=CC=CS4)S3)N=C1
Briefly: log2 fold change, soluble protein after heating vs DMSO (PISA); higher = thermal stabilisation; K562 lysate, 10 uM; active = over 0.2 and 3.5 SD of the protein, either way, in both replicates (recomputed). The procedure, abridged:
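Soluble protein was defined as the supernatant remaining after 21,000xg for 90 min, following pooling of heated aliquots and adjustment to 0.5% NP-40 at 4°C. Before that, crude K562 extract at 1 mg/mL protein in PBS pH 7.4 with 1 mM MgCl2 was treated with 10 μM compound for 30 min and heated for 3 min across 48°C-58°C. Quantification used TMTpro 16plex LC-MS/MS with channel sums equalised, and values are log-two fold changes in thermal stability relative to solvent controls from duplicates.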
As to SCML2 (UniProt Q9UQR0), the log2 fold change was 0.068 (inactive).

For the target SESN2 (UniProt P58004), the log2 fold change was -0.017 (inactive).

RAF1 isoform 2 (UniProt P04049): the log2 fold change is -0.072 (inactive).

In the case of RFC3 (UniProt P40938), the log2 fold change is 0.024 (inactive).

Take RPS4X (UniProt P62701): the log2 fold change was -0.012 (inactive).

SEC24D isoform 2 (UniProt O94855): the log2 fold change is 0.008 (inactive).

Regarding SCCPDH (UniProt Q8NBX0), the log2 fold change was 0.083 (inactive).

Regarding SEH1L isoform 1 (UniProt Q96EE3), the log2 fold change is -0.023 (inactive).

For RTN4IP1 (UniProt Q8WWV3), the log2 fold change was 0.065 (inactive).

Turning to RPAP1 (UniProt Q9BWH6), the log2 fold change is 0.016 (inactive).

For the target RIOK1 (UniProt Q9BRS2), the log2 fold change was 0.209 (inactive).

On to REXO4 (UniProt Q9GZR2), for which the log2 fold change is -0.084 (inactive).

For RNF181 (UniProt Q9P0P0), the log2 fold change was 0.036 (inactive).

With RBMX (UniProt P38159), the log2 fold change was 0.016 (inactive).

Regarding RIOK3 (UniProt O14730), the log2 fold change was 0.029 (inactive).

With RNASEH2B (UniProt Q5TBB1), the log2 fold change is 0.019 (inactive).

In the case of SCD (UniProt O00767), the log2 fold change is 0.056 (inactive).

As to RBM42 (UniProt Q9BTD8), the log2 fold change is -0.062 (inactive).

As for RPL37A (UniProt P61513), the log2 fold change was -0.011 (inactive).

With RPN2 (UniProt P04844), the log2 fold change was 0.022 (inactive).

As for RRAGA (UniProt Q7L523), the log2 fold change was -0.065 (inactive).

Turning to RIC1 (UniProt Q4ADV7), the log2 fold change was 0.025 (inactive).

For the target RNASEL (UniProt Q05823), the log2 fold change was -0.01 (inactive).

For the target RECQL5 (UniProt O94762), the log2 fold change was 0.083 (inactive).

In the case of QRSL1 (UniProt Q9H0R6), the log2 fold change is -0.14 (inactive).

Take SBF1 isoform 4 (UniProt O95248): the log2 fold change was -0.052 (inactive).

Regarding RAP1B (UniProt P61224), the log2 fold change was 0.016 (inactive).

Take RPS26P11 (UniProt Q5JNZ5): the log2 fold change was -0.01 (inactive).

For RPL8 (UniProt P62917), the log2 fold change is -0.025 (inactive).

Regarding RIPK1 (UniProt Q13546), the log2 fold change was -0.022 (inactive).

RDX (UniProt P35241): the log2 fold change was -0.023 (inactive).

Turning to RAB21 (UniProt Q9UL25), the log2 fold change was 0.02 (inactive).

As for RBBP7 isoform 2 (UniProt Q16576), the log2 fold change is -0.03 (inactive).
